Results reported in PubChem BioAssay (NCI).
The panel holds about 79,000 compounds, 15% with a hit somewhere; the sample as a whole holds those more often. Values without a mark were called inactive. The source made the active and inactive calls. Cut-off read from the data, not from the text of the source: active = growth inhibition above about 70%; inactive = the rest.

Experiments:
[1] = NCI Yeast Anticancer Drug Screen. Data for the rad50 strain (AID 155);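 note: 0% = growth of vehicle-only cultures of the same strain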; conditions: S. cerevisiae rad50 strain growth inhibition, stronger effect = higher value
Outline: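 Yeast carrying a defined DNA repair defect were exposed to test compounds, and growth was compared with vehicle-treated controls to give percent inhibition.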

[2] = NCI Yeast Anticancer Drug Screen. Data for the mec2-1 strain (AID 157); conditions: S. cerevisiae mec2-1 strain, stronger effect = higher value
Outline: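 Mutant yeast (mec2-1) grown with compound; growth inhibition relative to vehicle control reported.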

[3] = NCI Yeast Anticancer Drug Screen. Data for the sgs1 mgt1 strain (AID 161);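 note: 0% = growth of cultures given vehicle only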; conditions: S. cerevisiae sgs1 mgt1 strain, stronger effect = higher value
Outline: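 Growth of a repair-deficient yeast mutant was monitored after compound treatment and expressed as inhibition relative to vehicle-treated cultures.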

[4] = NCI Yeast Anticancer Drug Screen. Data for the cln2 rad14 strain (AID 165);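 note: 0% = growth equal to vehicle treated cultures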; conditions: S. cerevisiae cln2 rad14 strain, stronger effect = higher value
Outline: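 Readout is yeast growth inhibition versus vehicle-treated controls, using a strain with cln2 and rad14 alterations exposed to compound.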

[5] = NCI Yeast Anticancer Drug Screen. Data for the bub3 strain (AID 167); conditions: S. cerevisiae bub3 mutant strain, stronger effect = higher value
Outline: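 Compounds were applied to a genetically altered yeast strain carrying a cell-cycle control defect. Growth inhibition was scored against vehicle-treated controls.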

[6] = NCI Yeast Anticancer Drug Screen. Data for the mlh1 rad18 strain (AID 175); conditions: S. cerevisiae mlh1 rad18 strain growth inhibition, stronger effect = higher value
Outline: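 Genetically defined yeast (DNA repair-deficient) exposed to compounds; growth inhibition determined relative to vehicle.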

[7] = at 5.0 µM (retest, dose inferred, filed as 0.5)
[8] = at 50.0 µM (retest, dose inferred, filed as 5.0)

SMILES	growth inhibition [1, 7]	growth inhibition [1, 8]	growth inhibition ([1]; at 50.0 µM)	growth inhibition [2, 7]	growth inhibition [2, 8]	growth inhibition ([2]; at 50.0 µM)	growth inhibition [3, 7]	growth inhibition [3, 8]	growth inhibition ([3]; at 50.0 µM)	growth inhibition [4, 7]	growth inhibition [4, 8]	growth inhibition ([4]; at 50.0 µM)	growth inhibition [5, 7]	growth inhibition [5, 8]	growth inhibition ([5]; at 50.0 µM)	growth inhibition [6, 7]	growth inhibition [6, 8]	growth inhibition ([6]; at 50.0 µM)
Fc1ccc(NCCS)cc1	-18%	90% (active)	85.2% (active)	-27%	95% (active)	87.8% (active)	-18%	61%	79.1% (active)	-4%	66%	60.2%	10%	93% (active)	86.9% (active)	-31%	90% (active)	84.3% (active)
CCOC(=O)/C(=C\c1ccc2ccccc2c1)P(=O)(OCC)OCC	-3%	59%	78.2% (active)	3%	81% (active)	79.5% (active)	9%	66%	72% (active)	30%	69%	65.4%	29%	88% (active)	74% (active)	17%	88% (active)	59.3%
CCCCCCCCCCCCNCCCc1ccccc1	99% (active)	98% (active)	98.1% (active)	100% (active)	99% (active)	99.2% (active)	100% (active)	99% (active)	98.5% (active)	99% (active)	97% (active)	98.8% (active)	99% (active)	99% (active)	98% (active)	99% (active)	99% (active)	98.5% (active)
O=[n+]1c2ccccc2n([O-])c2cc(Cl)ccc21	95% (active)	99% (active)	98.7% (active)	86% (active)	100% (active)	99.4% (active)	77% (active)	99% (active)	99.1% (active)	48%	99% (active)	96.7% (active)	95% (active)	100% (active)	98.5% (active)	94% (active)	99% (active)	99.1% (active)
CC1=CC[C@@H]2[C@@H](CC[C@@]2(C)O)C(C)(C)[C@H]1CC[C@@H]1[C@@]2(C)CCC(=O)C(C)(C)O[C@@H]2CC[C@]1(C)O	20%	57%	74.8% (active)	13%	37%	62.9%	-1%	78% (active)	72.2% (active)	16%	70% (active)	55.2%	10%	73% (active)	62.1%	25%	62%	22.9%
c1ccc(C2NCCNC2c2ccccc2)cc1 (stereo not given)	1%	-5%	2.15%	0%	-10%	15%	0%	-9%	22.3%	3%	-6%	-1.8%	4%	5%	55.3%	-3%	-7%	-19.2%
O=C(Cc1ccccc1)C(F)(F)F	10%	70% (active)	-8.45%	3%	15%	1.95%	4%	20%	42.2%	4%	2%	-15.6%	2%	19%	-7.95%	0%	18%	58.8%
Cc1ccc(N2C(=O)C=CC2=O)cc1	95% (active)	99% (active)	99.3% (active)	99% (active)	99% (active)	99.5% (active)	89% (active)	99% (active)	99.7% (active)	92% (active)	100% (active)	99.5% (active)	99% (active)	99% (active)	98.9% (active)	82% (active)	100% (active)	99.2% (active)
CSc1nc(C)c(C(=O)CCN2CCN(c3ccccn3)CC2)s1	-3%	99% (active)	86.8% (active)	-3%	100% (active)	78% (active)	-23%	99% (active)	66.2%	-2%	99% (active)	43.4%	-1%	100% (active)	79.5% (active)	-3%	99% (active)	58.6%
COC(=O)[C@]1(C)CCC[C@]2(C)c3ccc(C(C)C)cc3C(=O)[C@@H](Br)[C@@H]12	0%	9%	74.2% (active)	-2%	46%	51.9%	3%	58%	63.5%	-12%	44%	22.1%	2%	52%	82.4% (active)	-11%	49%	71.8% (active)
NC(=S)N/N=C/c1ncccc1O	-157%	-91%	24.4%	-50%	19%	80.2% (active)	-63%	-30%	7.55%	-68%	-73%	-23.4%	-74%	-78%	-7.5%	-123%	-101%	21.4%
COc1ccc2nc3cc(Cl)ccc3c(NCCCCCN3CCCCC3)c2c1	-3%	70% (active)	77.6% (active)	-3%	31%	39%	-7%	26%	47.1%	1%	45%	63%	-4%	4%	59.4%	0%	47%	59.9%
CC(C)c1ccc(Nc2n[nH]c(=S)s2)cc1	39%	82% (active)	86.1% (active)	32%	79% (active)	83% (active)	35%	68%	87.8% (active)	22%	85% (active)	84.6% (active)	33%	94% (active)	87.5% (active)	41%	82% (active)	84.1% (active)
Cc1cc(C)c(C#N)c(Sc2nc(C)c([N+](=O)[O-])c(C)c2C#N)n1	56%	54%	66.7%	37%	44%	29.7%	49%	54%	84.5% (active)	41%	51%	42.3%	51%	61%	15%	57%	55%	54.6%
CN=C(N)N/N=C(\C)c1ccc2c(c1)Cc1ccccc1-2	32%	98% (active)	77.5% (active)	19%	99% (active)	59.9%	51%	96% (active)	84.2% (active)	42%	86% (active)	52.8%	48%	95% (active)	81.5% (active)	26%	96% (active)	92.7% (active)
O=C(c1ccccc1)c1ccc(O)c2ncccc12	23%	99% (active)	98.6% (active)	-11%	99% (active)	97.8% (active)	10%	99% (active)	99% (active)	-8%	99% (active)	98% (active)	5%	99% (active)	98.5% (active)	17%	98% (active)	98.3% (active)
COc1ccc(C(OCC2OC(n3ccc(NC(=O)c4ccccc4)nc3=O)C(O)C2O)(c2ccccc2)c2ccccc2)cc1 (stereo not given)	56%	91% (active)	68.7%	23%	91% (active)	98.2% (active)	36%	83% (active)	56.4%	76% (active)	96% (active)	84.8% (active)	52%	90% (active)	98.5% (active)	62%	90% (active)	84.2% (active)
CCOc1ccc(NC(=O)/C(=N\N)C(C(=O)OC)c2nc3ccc(Cl)cc3[nH]c2=O)cc1 (stereo not given)	-14%	-17%	-12.9%	-1%	-10%	-13.1%	-8%	-3%	-24.4%	-25%	-8%	80.2% (active)	-6%	5%	-26.5%	-7%	-8%	-1.5%
O=C(c1ccc(O)c(Br)c1)c1ccc(O)c(Br)c1	43%	99% (active)	28.7%	76% (active)	99% (active)	76% (active)	44%	99% (active)	64.4%	83% (active)	99% (active)	43.5%	83% (active)	99% (active)	82.7% (active)	76% (active)	99% (active)	88% (active)
Oc1cc(Cl)ccc1Cc1ccc(Cl)cc1O	97% (active)	100% (active)	99.8% (active)	99% (active)	100% (active)	99.7% (active)	98% (active)	100% (active)	99.6% (active)	98% (active)	94% (active)	99.5% (active)	99% (active)	100% (active)	99.6% (active)	96% (active)	96% (active)	99.7% (active)
